# From PubChem BioAssay
# Activity calls are given as the source filed them.
# How the values were obtained:
# [1] = test system: Human papillomavirus type 1a protein E7 (residues 44-93); test: small molecules binding HPV E7 44-93 – biochemical, small-molecule microarray, residues 44-93, 635 nm fluorescence, primary screen (AID 1108); details: fluorescence 635 nm, higher = more signal;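 further: E7 fragment applied at 1 µg/mL in TBST for 1 h at 4 C; score combines spot fluorescence with its signal to noise ratio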
# [2] = hepatitis C replication reporter changes, two-sided – Huh7 cells, luciferase reporter, HCV replication inhibitor project, primary screen (AID 1109); details: Huh7 HCV replicon luciferase reporter, 48 h; higher = more signal;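 further: huh7 hepatoma cells harbouring a luciferase neomycin HCV replicon reporter; luciferase luminescence as measure of HCV replicon replication; test concentration not given here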
# [3] = target: Left-right determination factor 2 (Homo sapiens) (UniProt O00292); test: small molecules binding LEFTY2 protein – biochemical, small-molecule microarray, 635 nm fluorescence scan, primary screen (AID 1110); details: higher = more signal
# Chain of Left-right determination factor 2 (Homo sapiens) (O00292 whole entry, looked up): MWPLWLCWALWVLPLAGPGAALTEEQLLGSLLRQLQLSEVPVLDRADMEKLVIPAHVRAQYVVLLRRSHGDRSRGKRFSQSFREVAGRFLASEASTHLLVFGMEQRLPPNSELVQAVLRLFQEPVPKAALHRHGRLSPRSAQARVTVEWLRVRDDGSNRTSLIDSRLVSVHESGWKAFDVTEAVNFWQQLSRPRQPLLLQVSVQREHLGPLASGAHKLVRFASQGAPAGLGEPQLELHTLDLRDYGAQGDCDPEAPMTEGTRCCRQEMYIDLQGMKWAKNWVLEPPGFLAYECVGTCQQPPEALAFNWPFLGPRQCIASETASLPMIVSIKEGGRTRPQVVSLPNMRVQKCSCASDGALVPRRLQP
# [4] = target: Calmodulin-1 (Homo sapiens) (UniProt P0DP23); test: small molecules binding calmodulin-1 with EGTA – biochemical, small-molecule microarray, Cy5-labelled CALM1, profiling panel (AID 1111); details: Cy5-CALM1 binding fluorescence, higher = more signal;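 further: labelled calmodulin applied in Tris saline Tween buffer holding calcium plus EGTA and DTT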
# [5] = target: Calmodulin-1 (Homo sapiens) (UniProt P0DP23); test: small molecules binding Ca-loaded calmodulin-1 – biochemical, small-molecule microarray, Cy5-labelled CALM1, plus calcium, artefact control for SMM control-protein annotation, profiling panel (AID 1112); details: Cy5-CALM1 binding fluorescence, higher = more signal;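 further: score merges spot fluorescence with signal to noise from triplicate slides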
# [6] = probe aWnt5a binding to arrayed compounds – biochemical, biotinylated probe, 635/667 nm fluorescence, primary screen (AID 1113); details: small-molecule microarray, higher = more signal;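 further: score merges 667 nm fluorescence intensity with signal-to-noise per printed feature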
# [7] = probe aShh binding to arrayed compounds – biochemical, biotinylated probe, 635/667 nm fluorescence, primary screen (AID 1114); details: small-molecule microarray, higher = more signal;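 further: probe is biotin-labelled aShh protein from a stem cell growth factor screen; measures binding of labelled protein to compounds printed on the slide; score merges feature fluorescence at 667 nm with signal-to-noise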
# [8] = probe aNog binding to arrayed compounds – biochemical, biotinylated probe, 635/667 nm fluorescence, primary screen (AID 1115); details: small-molecule microarray, higher = more signal;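 further: probe is biotinylated aNog protein used at 0.15 µg/mL for 1 h at 4 C; z-score combines 667 nm fluorescence of each spot with its signal to noise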
# [9] = target: Torsin-1A-interacting protein 1 (Homo sapiens) (UniProt Q5JTV8); test: compound microarray binding of lysate hLAP1 – cell lysate, small-molecule microarray, COS7 lysate, 635/667 nm fluorescence, primary screen (AID 1116); details: 635 nm fluorescence, higher = more signal
# Chain of Torsin-1A-interacting protein 1 (Homo sapiens) (Q5JTV8 whole entry, looked up): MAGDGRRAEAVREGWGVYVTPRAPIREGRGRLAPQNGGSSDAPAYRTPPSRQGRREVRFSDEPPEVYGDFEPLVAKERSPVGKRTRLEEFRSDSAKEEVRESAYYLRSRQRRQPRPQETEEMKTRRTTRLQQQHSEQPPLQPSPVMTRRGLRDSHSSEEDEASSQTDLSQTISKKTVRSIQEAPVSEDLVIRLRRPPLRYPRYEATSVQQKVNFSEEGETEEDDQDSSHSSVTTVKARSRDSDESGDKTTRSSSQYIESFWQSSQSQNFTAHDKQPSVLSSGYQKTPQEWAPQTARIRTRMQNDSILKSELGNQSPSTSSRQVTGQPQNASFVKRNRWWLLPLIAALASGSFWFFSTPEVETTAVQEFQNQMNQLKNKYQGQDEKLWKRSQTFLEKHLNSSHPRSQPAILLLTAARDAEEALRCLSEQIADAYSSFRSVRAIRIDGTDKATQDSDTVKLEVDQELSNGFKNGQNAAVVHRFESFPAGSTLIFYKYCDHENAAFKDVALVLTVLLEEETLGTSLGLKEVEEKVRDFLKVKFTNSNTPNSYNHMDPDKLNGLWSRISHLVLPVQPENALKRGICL
# [10] = target: Alpha-bungarotoxin (Bungarus multicinctus) (UniProt P60615); test: compounds binding labelled alpha-BTX control protein – biochemical, small-molecule microarray, Alexa647 label, 635/667 nm fluorescence, artefact control for SMM control protein annotation, profiling panel (AID 1117); details: alpha-BTX-A647 binding fluorescence, higher = more signal
# Chain of Alpha-bungarotoxin (Bungarus multicinctus) (P60615 whole entry, looked up): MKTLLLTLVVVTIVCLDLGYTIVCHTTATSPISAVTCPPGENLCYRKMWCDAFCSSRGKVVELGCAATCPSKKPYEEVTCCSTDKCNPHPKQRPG
# [11] = target: Albumin (Bos taurus) (UniProt P02769); test: compounds binding labelled BSA control protein – biochemical, small-molecule microarray, Alexa647 label, 635/667 nm fluorescence, artefact control for SMM control protein annotation, profiling panel (AID 1118); details: BSA-A647 binding, fluorescence 635 nm, higher = more signal;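 further: score merges 667 nm emission intensity and signal-to-noise per printed compound spot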
# Chain of Albumin (Bos taurus) (P02769 whole entry, looked up): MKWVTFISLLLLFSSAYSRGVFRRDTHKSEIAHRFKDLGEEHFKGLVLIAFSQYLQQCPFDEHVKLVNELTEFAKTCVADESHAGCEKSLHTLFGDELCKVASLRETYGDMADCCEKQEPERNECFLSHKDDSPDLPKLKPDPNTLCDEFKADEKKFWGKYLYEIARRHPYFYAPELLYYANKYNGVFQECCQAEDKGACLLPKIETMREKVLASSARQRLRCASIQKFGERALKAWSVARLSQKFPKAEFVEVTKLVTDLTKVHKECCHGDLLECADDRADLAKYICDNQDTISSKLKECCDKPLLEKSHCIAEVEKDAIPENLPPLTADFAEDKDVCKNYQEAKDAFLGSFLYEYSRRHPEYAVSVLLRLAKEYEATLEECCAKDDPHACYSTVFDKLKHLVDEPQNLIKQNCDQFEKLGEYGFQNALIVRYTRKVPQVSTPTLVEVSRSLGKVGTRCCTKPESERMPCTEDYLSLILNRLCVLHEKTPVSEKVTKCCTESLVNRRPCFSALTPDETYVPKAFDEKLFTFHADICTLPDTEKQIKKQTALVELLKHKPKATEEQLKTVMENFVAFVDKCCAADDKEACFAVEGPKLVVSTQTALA
# [12] = probe aXIP binding to arrayed compounds – biochemical, NeuroSMM set, 635/667 nm fluorescence, primary screen (AID 1119); details: small-molecule microarray, higher = more signal, called active from +8 up or from −8 down;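 further: probe is the protein aXip251-270 applied at 1 µg/mL to compound-printed slides; binding of probe to printed compounds measured as 667 nm fluorescence plus signal to noise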
# [13] = probe aNOTCH3 binding on compound microarray – biochemical, small-molecule microarray, 635/667 nm fluorescence, primary screen (AID 1120); details: higher = more signal;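 further: probe is a biotin-tagged antibody raised against NOTCH3 rather than NOTCH3 protein; score merges spot fluorescence near 667 nm with spot signal to noise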
# [14] = probe aNOTCH2 binding on compound microarray – biochemical, small-molecule microarray, 635/667 nm fluorescence, primary screen (AID 1121); details: higher = more signal;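 further: score merges feature fluorescence read at 667 nm with its signal to noise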
# [15] = target: Carbonic anhydrase 2 (Homo sapiens) (UniProt P00918); test: compounds binding carbonic anhydrase 2 – biochemical, small-molecule microarray, Alexa647-labelled CAII, profiling panel (AID 1122); details: CAII-A647 binding fluorescence, higher = more signal
# [16] = COS7 lysate on small-molecule microarray, probe aHis, 635 nm (AID 1123); details: COS7 cell lysate, fluorescence, higher = more signal;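 further: z-score combines 667nm fluorescence intensity with signal-to-noise per printed compound spot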
# [17] = probe aLAP1 signal on lysate-treated microarray – cell lysate, small-molecule microarray, COS7 lysate, primary screen (AID 1124); details: probe aLAP1, fluorescence, higher = more signal;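 further: lysate comes from COS7 cells expressing LAP1 and is applied at 0.3 µg/mL; score merges spot fluorescence near 667 nm with signal-to-noise over triplicate slides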
# [18] = test system: Sam68 (KHDRBS1); test: compounds binding KHDRBS1 protein – biochemical, small-molecule microarray, 635 nm fluorescence, primary screen (AID 1125); details: higher = more signal;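 further: score merges 667 nm channel intensity with signal to noise over triplicate slides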
# [19] = test system: Chordin-like protein 2 (CHRDL2); test: compounds binding chordin-like 2 – biochemical, small-molecule microarray, 635 nm fluorescence, primary screen (AID 1126); details: fluorescence 635 nm, higher = more signal;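 further: printed compound slides probed with Chrdl2 protein at 4 µg/mL for 1 h at 4 C; score merges 667 nm emission intensity with signal to noise over three replicate slides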
# [20] = target: Concanavalin-A (Canavalia ensiformis) (UniProt P02866); test: compounds binding concanavalin A lectin – biochemical, small-molecule microarray, Alexa647 label, 635 nm, artefact control for SMM control protein annotation, primary screen (AID 1127); details: ConA-A647 binding fluorescence, higher = more signal;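 further: z combines 667 nm emission intensity with signal-to-noise across three replicate slides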
# Chain of Concanavalin-A (Canavalia ensiformis) (P02866 whole entry, looked up): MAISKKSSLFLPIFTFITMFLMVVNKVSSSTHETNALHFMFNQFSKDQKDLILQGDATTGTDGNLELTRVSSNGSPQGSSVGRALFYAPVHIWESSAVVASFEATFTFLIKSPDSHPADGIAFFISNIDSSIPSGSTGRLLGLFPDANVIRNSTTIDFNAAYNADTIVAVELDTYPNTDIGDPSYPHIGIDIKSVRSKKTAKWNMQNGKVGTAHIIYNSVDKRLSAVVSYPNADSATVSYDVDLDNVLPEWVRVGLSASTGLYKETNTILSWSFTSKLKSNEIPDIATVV
SMILES,composite z-score [1],z-score [2],composite z-score [3],composite z-score [4],composite z-score [5],composite z-score [6],composite z-score [7],composite z-score [8],composite z-score [9],composite z-score [10],composite z-score [11],composite Z-score [12],composite z-score [13],composite z-score [14],composite z-score [15],composite z-score [16],composite z-score [17],composite z-score [18],composite z-score [19],composite z-score [20]
COC(=O)c1c(CC[C@@H](CO)NC(=O)N[C@@H](C)Cn2cc(-c3ccccn3)nn2)oc(C(C)=O)c1C(=O)OC,0.683,0.51,0.328,-0.063,-1.06,-0.0981,0.123,-0.0926,0.237,-0.715,-0.373,0.615 (inactive),0.11,-0.0995,0.708,0.267,-0.555,0.871,0.204,0.743
CC(C)NC(=O)[C@@]1(C)c2ccccc2C(=O)N(Cc2ccc(OC(F)(F)F)cc2)[C@H]1c1ccc(CO)cc1,0.0959,-0.706,-1.49,-0.43,0.495,-0.124,-0.0833,-0.472,-0.284,-0.94,0.484,-0.263 (inactive),-0.367,-0.0995,0.607,1.54,0.173,0.844,-1.02,-0.04
COc1ccc(C#Cc2ccc3c(c2)[C@]2(C(=O)N3)[C@H](c3ccc(O)cc3)N3[C@H](c4ccccc4)[C@H](c4ccccc4)OC(=O)[C@H]3[C@@H]2C(=O)Nc2nc3ccccc3s2)cc1,1.26,-1.13,0.739,1.11,0.495,-0.0685,-0.0813,0.352,1.22,1.25,0.67,0.276 (inactive),-0.014,0.117,0.61,2.47,0.98,1.29,0.428,1.08
COc1ccc([Si](C)(C)[C@H]2[C@H](CC(=O)N3CCC[C@H]3CO)O[C@@]3(C(=O)N(Cc4ccc(N5CCOC5=O)cc4)c4ccccc43)[C@@H]2C)cc1,1.37,-2.52,0.75,0.655,0.0967,0.0194,-0.223,-0.172,0.833,1.08,-0.195,-0.0549 (inactive),0.336,-0.075,0.364,1.89,0.145,1.34,0.731,0.618
CCCC=C(CCC)[C@@H](NS(=O)(=O)CC12CCC(CC1=O)C2(C)C)c1ccc(C(=O)OC)cc1 (stereo not given in full),1.33,-0.197,0.306,-0.057,-0.654,-0.165,-0.373,-0.289,0.159,-0.362,0.0225,0.234 (inactive),0.344,0.0727,-0.0343,2.12,0.154,0.96,-0.14,0.438
NC(=O)[C@H]1[C@@H]2C(=O)O[C@@H](c3ccccc3)[C@@H](c3ccccc3)N2[C@@H](c2ccc(OCCO)cc2)[C@]12C(=O)Nc1ccc(C#CCCO)cc12,0.333,-1.39,-0.128,0.947,0.382,0.055,-0.253,-0.387,0.757,1.59,0.586,0.988 (inactive),0.0203,0.0252,0.537,1.26,0.204,1.16,0.0273,1.07
CCCC=C(CCC)[C@@H](NS(=O)(=O)c1ccc(C(F)(F)F)cc1)c1ccccc1,0.608,-0.0015,-0.318,0.641,0.951,0.0853,-0.106,0.711,-0.127,0.261,-0.127,0.404 (inactive),0.149,0.115,0.0051,1.34,-0.122,0.42,-0.732,0.277
CC1=C2[C@@H](CCc3ccccc3)OB(O)C[C@@H]2[C@@H]2C(=O)N(Cc3ccccc3)C(=O)[C@@H]2C1,-0.125,-0.873,0.809,-0.122,-0.605,-0.0869,-0.0709,-0.314,0.59,0.659,0.415,0.831 (inactive),-0.145,-0.0735,0.585,0.328,-0.294,0.227,0.226,0.948
COc1ccc([Si](C)(C)[C@@H]2[C@@H](CC(=O)N(CCO)Cc3ccccc3)O[C@]3(C(=O)N(Cc4cccc(N5CCCCC5=O)c4)c4ccccc43)[C@H]2C)cc1,0.846,-3.89,0.478,0.822,0.645,0.0825,0.128,1.73,0.761,0.672,0.11,0.42 (inactive),-0.22,-0.131,0.52,1.86,-0.104,0.646,0.905,1.03
C=C(/C(=C/C[C@H](OC(=O)c1ccncc1)c1ccc(CO)o1)c1cnc2ccccc2c1)C(C)C,1.38,-2.1,0.957,0.544,-0.0351,0.0474,-0.15,0.181,0.854,0.999,0.702,-0.55 (inactive),0.169,-0.0216,0.902,0.75,-0.159,1.12,0.684,1.11
CCOC(=O)C=Cc1cccc(C)c1O,-0.377,0.717,0.111,-0.122,-0.335,-0.1,-0.0769,-0.288,0.0897,0.11,-0.268,-0.352 (inactive),-0.0881,-0.114,0.422,-0.15,0.514,-0.0261,-0.0961,0.0646
